Six1-Eya2 blk = blocks human Six1 binding to Eya2; AlphaScreen GST-Six1/His-Eya2 binding, biochemical; active compounds read low; activity change, % (test concentration not listed); hit rate 0.56% among 360,000; AID 651725
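Compounds are tested against tagged Six1 and Eya2 proteins bridged by glutathione donor and nickel acceptor beads; after a one-hour incubation at 37 °C without light, AlphaScreen emission is recorded.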
CtBP-E1A blk = inhibitors of CtBP/E1A interaction; activity change, % (concentration not given with the values); AlphaScreen GST-E1A/His-CtBP binding, 1536-well; active compounds read low; AID 651724; hit rate 0.49% among 340,000
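Homogeneous bead-based format: GST-tagged E1A captured on glutathione donor beads, His-tagged CtBP on nickel acceptor beads; compounds precede bead addition by 2 h at 37 °C.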
JMJD2E inh = JMJD2E (human) inhibition; B2RXH2; JMJD2E catalytic domain, FDH-coupled NADH fluorescence (FDH is formaldehyde dehydrogenase); Potency, µM (highest dose often 57.1 µM), most hits filed as inhibitors; hit rate 1.6% among 230,000; active means well fitted inhibition curve with a large enough effect, not every such curve was filed as active; inconclusive means small, poorly fitted or top-dose-only effect, or another doubt; inactive means no such curve, though single readings can be large or run the other way; further: nearly all actives have a fitted effect of over 50% in size
Target sequence (B2RXH2 1-337 limits assumed): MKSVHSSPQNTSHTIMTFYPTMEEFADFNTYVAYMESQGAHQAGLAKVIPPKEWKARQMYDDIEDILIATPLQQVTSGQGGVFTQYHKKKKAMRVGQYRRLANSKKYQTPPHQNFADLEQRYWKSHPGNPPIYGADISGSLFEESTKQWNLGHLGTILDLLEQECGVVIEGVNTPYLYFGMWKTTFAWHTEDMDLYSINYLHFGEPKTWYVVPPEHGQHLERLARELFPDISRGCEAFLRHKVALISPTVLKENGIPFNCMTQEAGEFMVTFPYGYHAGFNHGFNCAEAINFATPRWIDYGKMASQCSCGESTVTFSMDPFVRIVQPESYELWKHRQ
L3MBTL1 inh = L3MBTL1 (human) inhibition. Q9Y468. hit rate 0.66% among 230,000. AlphaScreen L3MBTL1–H3K9me1 peptide binding. Potency, µM (titrated, usually from 57.1 µM), usual class: inhibitors; active means well fitted inhibition curve with a large enough effect; inconclusive means small, poorly fitted or top-dose-only effect; inactive means no such curve, though single readings can be large or run the other way; further: nearly all actives have a fitted effect of over 60% in size
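L3MBTL1 50 nM + b-AHA-H3(1-15)K9me1 75 nM, 30 min RT; compound added, 30 min RT; streptavidin donor/Ni-chelate acceptor beads 10 ug/mL each final, 30 min RT dark; AlphaScreen read.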
Each line names hits and unclear results; the compound was inactive in the other large screens. The full list was thinned out, with hits kept by preference. Unless noted, no stated cut-off is given here; in the data, active means activity change below about -65%; inconclusive means mostly about -30% to -63%; inactive means weaker than that.

Cc1cc(=O)[nH]c(N/N=C/c2ccc(-c3ccc(F)cc3)o2)n1	Six1-Eya2 blk -85, CtBP-E1A blk -82 (no result: JMJD2E inh, L3MBTL1 inh)
O=C(Cc1ccccc1)NCC(=O)OCC(=O)c1ccc(OC(=O)c2ccccc2)cc1	none
CSc1ccc(/C=N/Nc2nc(C)cc(=O)[nH]2)cc1	CtBP-E1A blk inconclusive, JMJD2E inh inconclusive
Cc1ccc(C2=NC(=O)/C(=C/c3cc(O)c(O)c(Br)c3)S2)cc1	CtBP-E1A blk inconclusive, JMJD2E inh 13µM (no result: L3MBTL1 inh)
COc1ccc(F)cc1S(=O)(=O)n1nnc2ccccc21	Six1-Eya2 blk -68, CtBP-E1A blk inconclusive, JMJD2E inh inconclusive
C=CCNc1nc2c(c(=O)[nH]c(=O)n2C)n1CC(O)COc1ccc2ccccc2c1 (stereo not drawn)	none (no result: JMJD2E inh)
Oc1cc(-n2cccn2)c(O)cc1-n1cccn1	JMJD2E inh 16µM (no result: CtBP-E1A blk)
COc1ccc(OCc2cc(C(=O)NCC3CCCCO3)no2)c(Cl)c1 (stereo not drawn)	none (no result: JMJD2E inh, L3MBTL1 inh)
C=CC(=O)NCC1OCCc2ccccc21 (stereo not drawn)	none (no result: CtBP-E1A blk)
CCOC(=O)[C@@H]1[C@H]2COc3cc(OC)ccc3[C@@H]2N2C(=O)N(c3ccc(F)cc3)C(=O)[C@]12C	L3MBTL1 inh inconclusive (no result: JMJD2E inh)
O=C(Cn1nc(Cc2cccnc2)c2ccccc2c1=O)Nc1ccccc1F	none
CCC(C)NC(=O)CSc1ccc(S(=O)(=O)N(C)C2CCCCC2)cn1 (stereo not drawn)	none (no result: JMJD2E inh)
Cc1cccc(C2c3[nH]c4ccccc4c3CCN2C(=O)c2nn(C)c(=O)c3ccccc23)n1 (stereo not drawn)	none
COc1ccc(OC)c(C2=C/C(=C/c3ccccn3)C(=O)O2)c1	JMJD2E inh 25µM (no result: L3MBTL1 inh)
Cc1cccc(C2c3[nH]c4ccccc4c3CCN2C(=O)c2ocnc2C)n1 (stereo not drawn)	JMJD2E inh 22µM
CN(C)c1ncc(C2=C(Cl)C(=O)C(N3CCCC3)=C(Cl)C2=O)s1	Six1-Eya2 blk inconclusive (no result: JMJD2E inh, L3MBTL1 inh)
Cc1cc(=O)[nH]c(NN=Cc2c(Cl)cccc2Cl)n1	none (no result: JMJD2E inh, L3MBTL1 inh)
COc1cccc(NC(=O)CCC(=O)Nc2cc(OC)c(NC(=O)c3cccs3)cc2OC)c1	Six1-Eya2 blk -69, CtBP-E1A blk -82 (no result: JMJD2E inh, L3MBTL1 inh)
COc1ccc(OCC(=O)Nc2ccc(NC(=O)c3cccs3)cc2)cc1	none (no result: JMJD2E inh, L3MBTL1 inh)
COc1ccc(NC(=O)c2cc([N+](=O)[O-])ccc2NC(=O)CNCc2ccccn2)c(OC)c1	Six1-Eya2 blk inconclusive (no result: JMJD2E inh, L3MBTL1 inh)
COc1ccc2c(c1)Cc1sc(NC(=O)c3cccs3)nc1-2	JMJD2E inh 11µM
COc1ccc2c(c1)O[C@H](c1ccc3c(c1)OCO3)[C@@H](OC(=O)NS(=O)(=O)c1ccc(F)cc1)C2=O	none (no result: Six1-Eya2 blk, CtBP-E1A blk, L3MBTL1 inh)
CCCC(=O)N1CCC1(C)C(=O)Nc1cccc(OC(C)C)c1 (stereo not drawn)	none (no result: JMJD2E inh, L3MBTL1 inh)
O=C(CSCC(=O)Nc1ccccc1)N/N=C/c1c(O)ccc2ccccc12	Six1-Eya2 blk inconclusive, CtBP-E1A blk -72
COc1ccc(NC(=O)CCOc2ccccc2F)cc1S(=O)(=O)N1CCCCC1	none (no result: JMJD2E inh)
COc1ccc(NC(=O)CCC(=O)Nc2cc(OC)c(NC(=O)c3cccs3)cc2OC)cc1	Six1-Eya2 blk -79, CtBP-E1A blk -79 (no result: JMJD2E inh, L3MBTL1 inh)
COc1ccc(C2=CC(=O)OC(C)(c3ccccc3)O2)cc1 (stereo not drawn)	JMJD2E inh inconclusive
O=C(CN1CCOCC1)N/N=C/c1c(O)ccc2ccccc12	Six1-Eya2 blk -95, CtBP-E1A blk -93 (no result: JMJD2E inh)
Cc1cc(=O)[nH]c(N/N=C/c2ccc(Br)s2)n1	Six1-Eya2 blk -73, CtBP-E1A blk inconclusive
N#CC(c1ccccc1O)N1N=C(c2ccccc2)CC1c1ccccc1 (stereo not drawn)	JMJD2E inh 32µM
N#CC1=C(N)N(c2ccc(F)cc2)C2=C(C1c1ccc(O)cc1)S(=O)(=O)CC2 (stereo not drawn)	JMJD2E inh 20µM (no result: L3MBTL1 inh)
CN1CCC[C@@H](CC2c3ccccc3Sc3ccccc32)C1	none (no result: Six1-Eya2 blk, CtBP-E1A blk, L3MBTL1 inh)
O=C(O)C1CCCCN1C(=O)c1ccc(S(=O)(=O)N2CCCC2)cc1 (stereo not drawn)	none (no result: JMJD2E inh)
O=C1C(Cl)=C(N2CCCCC2)C(=O)C(Cl)=C1c1cnc(N2CCCCC2)s1	JMJD2E inh 14µM, L3MBTL1 inh 18µM
COc1cc(NC(=O)c2cc([N+](=O)[O-])ccc2NC(=O)CNCc2ccccn2)cc(OC)c1	Six1-Eya2 blk -91, CtBP-E1A blk -84 (no result: JMJD2E inh, L3MBTL1 inh)
Cc1cc(=O)[nH]c(N/N=C/c2c(O)n(-c3ccccc3)c(=O)c3ccccc23)n1	Six1-Eya2 blk -87, CtBP-E1A blk inconclusive, JMJD2E inh inconclusive
C/C(=N\Nc1ccc2nncn2n1)c1ccccn1	Six1-Eya2 blk -91, CtBP-E1A blk -95, JMJD2E inh 10µM, L3MBTL1 inh 25µM
O=C(N/N=C/c1c(O)ccc2ccccc12)Nc1ccccc1	none (no result: CtBP-E1A blk, JMJD2E inh, L3MBTL1 inh)
COc1cccc(NC(=O)c2cccs2)c1	none
O=Cc1ccccc1-n1cccn1	none
